In all, about 85,000 compounds went through this assay and about 5,100 (6%) were called active.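 Rule for the calls: active = viability at or below 40%; inactive = viability above 40%.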 The full list was thinned out, with actives kept by preference.
Assay: proliferation blockers of H69AR lung cancer cells, primary screen, cell-based, human, 86K library (AID 598);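 note: multidrug resistant small cell line overexpressing MRP-1 efflux transporter; 100% = mean luminescence of untreated control wells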
Conditions: H69AR lung tumor viability, ATP luminescence, 72 h; at 10 µM; hits give low values

Row | Compound | viability
1 | Cn1c(Cn2nnc3ccccc32)nnc1SCC(=O)c1ccccc1F | 79.3% (inactive)
2 | Cc1cc(SCC(=O)c2ccccc2)nc(SCC(=O)c2ccccc2)n1 | 72.1% (inactive)
3 | CC1=NN(/C(=N\c2nnc(C)s2)Nc2ccccc2)[C@H](c2ccc(C)cc2)S1 | 56.5% (inactive)
4 | COC(=O)c1ccccc1NC(=O)Cn1nc(C(F)(F)F)c2c1CCC2 | 84.3% (inactive)
5 | CNC(=S)N1N=C(c2ccccc2)CC1c1ccc(Br)cc1 (centres undefined) | 76.7% (inactive)
6 | CC(C)NS(=O)(=O)c1ccc(NC(=O)C2CCCCC2)cc1 | 109% (inactive)
7 | COc1ccc(NC(=O)c2cccc(NC(=O)c3ccco3)c2)c(OC)c1 | 88.5% (inactive)
8 | C=CCNC(=O)c1cc2nc(C3CC3)cc(C(F)F)n2n1 | 91.1% (inactive)
9 | O=C(NCCc1ccccc1)c1ccc(OCCOc2ccccc2)cc1 | 87.8% (inactive)
10 | COc1ccc(Nc2nc(=O)[nH]nc2C)cc1 | 95.5% (inactive)
11 | CC(C)Cc1nc(N2CCOCC2)c(C#N)c2c1CCC2 | 89.6% (inactive)
12 | O=C(COC(=O)c1ccc(Oc2ccccc2)cc1)Nc1nnc(-c2ccccc2)o1 | 58.7% (inactive)
13 | O=C(Cc1ccc(-n2c(=O)c3sccc3n(Cc3ccc(F)cc3)c2=O)cc1)NCc1ccco1 | 51% (inactive)
14 | Cc1cc(C(=O)OCC(=O)NCc2ccco2)c(C)n1-c1ccccc1 | 29.6% (active)
15 | Cc1cccc(Nc2ccccc2C(=O)NCc2ccco2)c1C | 15.7% (active)
16 | CCS(=O)(=O)Nc1ccc(C2=NN(S(=O)(=O)c3ccc(F)cc3)C(c3ccco3)C2)cc1 (centres undefined) | 81.9% (inactive)
17 | COC(=O)CSC1=C(C#N)C(c2ccccc2OC)C(C(=O)OC)C(=O)N1 (centres undefined) | 94.8% (inactive)
18 | O=C(CSc1nnc(-c2cccnc2)n1CCc1ccccc1)NCc1ccccc1 | 89.6% (inactive)
19 | CCOC(=O)N1CCN(C(=O)c2ccc3c(c2)N(Cc2ccc(C)cc2)CCS3)CC1 | 30.8% (active)
20 | COC(=O)C1=C(Nc2ccc(OC)cc2)C=C(C)C(C(=O)OC)C1c1ccc(C)cc1 (centres undefined) | 55.6% (inactive)
21 | CCOC(=O)c1cccc(NC(=O)CN(c2ccc(C)cc2)S(=O)(=O)c2c(C)noc2C)c1 | 24% (active)
22 | CC1CCc2sc3nc(N4CCN(CCO)CC4)n4ncnc4c3c2C1 (centres undefined) | 33.1% (active)
23 | CCN(CC)S(=O)(=O)c1cccc(C(=O)Nc2ccccc2)c1 | 38.5% (active)
24 | O=C(CN1CCN(c2ncc(C(F)(F)F)cc2Cl)CC1)Nc1ccc2c(c1)OCO2 | 105% (inactive)
25 | CCCCNC(=O)CSc1nnc(-c2ccco2)n1C | 81.6% (inactive)

Row | Compound | viability
26 | CCn1c(/C=C/c2ccc([N+](=O)[O-])o2)nc2ccccc2c1=O | 6.55% (active)
27 | O=S(=O)(O)c1nc2ccccc2n1Cc1ccc(Cl)cc1 | 86.1% (inactive)
28 | N/C(=N\OC(=O)Nc1ccc(Cl)c(Cl)c1)c1ncc(C(F)(F)F)cc1Cl | 19.4% (active)
29 | FC(F)(F)c1cnc(Oc2ccccc2-c2nnc(-c3ccc(Cl)cc3)o2)c(Cl)c1 | 92.2% (inactive)
30 | CC(C)CC(N=C1NC(C)(C)Cc2ccccc21)C(=O)O (centres undefined) | 108% (inactive)
31 | CCOc1ccccc1NC(=O)C1CCCN(C(=O)Nc2ccccc2)C1 (centres undefined) | 61.5% (inactive)
32 | C=CCn1c(SCCOc2ccc(OC)cc2)nnc1C(NC(=O)c1ccc(OC)cc1)C(C)C (centres undefined) | 64% (inactive)
33 | Cc1cccn2c(=O)c(/C=C(\C#N)S(=O)(=O)c3ccc(Cl)cc3)c(N3CCC(C(N)=O)CC3)nc12 | 82.2% (inactive)
34 | COc1ccc(-c2cc(C(F)(F)F)nc(S(C)(=O)=O)n2)cc1OC | 1.78% (active)
35 | Cc1nn(CC(=O)Nc2ccc3c(c2)nc(CN2CCCCC2)n3C)c(=O)c2ccccc12 | 104% (inactive)
36 | CN(c1nc2ccccc2n2c(-c3ccco3)nnc12)S(=O)(=O)c1ccccc1 | 96.1% (inactive)
37 | CSc1nc(C)cc(SC(C(C)=O)C(=O)Nc2ccccc2)n1 (centres undefined) | 100% (inactive)
38 | Clc1ccc(-n2nnnc2-c2cnc(-c3ccccn3)nc2-c2cccs2)cc1 | 18.2% (active)
39 | Cc1nc(NC(=O)C2CCCCC2)sc1C | 91.5% (inactive)
40 | CCN(CC(=O)NC1CCS(=O)(=O)C1)c1nc(-c2cccnc2)nc2ccccc12 (centres undefined) | 89.7% (inactive)
41 | O=C(Nc1ccc(Sc2ccc(Br)cc2)cc1)c1ccco1 | 54.3% (inactive)
42 | Cc1ccc(C)c(N2C(=O)CS/C2=N\NC(=O)c2ccccc2Cl)c1 | 101% (inactive)
43 | CCOC(=O)c1ccc(-n2c(C)nc3c(cnn3-c3ccccc3C)c2=O)cc1 | 96.7% (inactive)
44 | CCn1c(C)nc2c1C(=O)c1ccccc1C2=O | 69.1% (inactive)
45 | COc1cc(C2CC(=O)c3cnc(NC(C)=O)nc3C2)cc(OC)c1OC (centres undefined) | 74% (inactive)
46 | CC1(C)COC(c2cccn2Cc2ccccc2Cl)=N1 | 104% (inactive)
47 | O=C(O)CSc1nccn1-c1cccc(Cl)c1 | 88.9% (inactive)
48 | CCn1c(SCC(=O)Nc2cccc(F)c2)nnc1-c1cc2cc(Br)ccc2o1 | 34.7% (active)
49 | Cc1ccoc1C(=O)Nc1cccc(Oc2ccccc2)c1 | 112% (inactive)
50 | CC(C)c1ccc(OCC(O)Cn2cnc3ccccc32)cc1 (centres undefined) | 82.6% (inactive)

Row | Compound | viability
51 | CCCc1nc2scc(-c3ccc(C)cc3)c2c(=O)n1N | 46.1% (inactive)
52 | CCC(c1nnnn1Cc1ccco1)N(CCc1ccccc1)Cc1cc2ccc(OC)cc2[nH]c1=O (centres undefined) | 23.2% (active)
53 | Cc1c(Nc2nc3ccccc3nc2NS(=O)(=O)c2cccs2)c(=O)n(-c2ccccc2)n1C | 85.5% (inactive)
54 | Cn1c(-c2sc3cc(C(F)(F)F)cnc3c2-c2ccccc2)n[nH]c1=S | 92.5% (inactive)
55 | Cc1ccc(Cc2c(C)nc3nc(SCC(=O)NCCN4CCOCC4)nn3c2C)cc1 | 93.9% (inactive)
56 | COc1ccc2[nH]c(=O)c(CN(Cc3nnnn3CCc3ccccc3)CC3CCCO3)cc2c1 (centres undefined) | 67.1% (inactive)
57 | CCOc1cc(C(=S)N2CCOCC2)ccc1O | 85.1% (inactive)
58 | O=C(OCC#CCSc1nnc(-c2ccncc2)o1)c1sc2ccccc2c1Cl | 2.76% (active)
59 | OC(c1ccccc1)c1nccn1Cc1ccccc1 (centres undefined) | 94.2% (inactive)
60 | O=C(NCCOc1ccccc1)c1ccccc1 | 91.4% (inactive)
61 | COc1ccc(-c2nnc(SCc3cccnc3)o2)cc1 | 53.3% (inactive)
62 | CCCC(=O)Nc1ccc(Cl)c(NC(=O)c2ccc(Br)o2)c1 | 28.2% (active)
63 | CCCCCc1ccc(-c2ccc(C(=O)O)cc2)nc1 | 35.7% (active)
64 | CCN(CC)S(=O)(=O)c1ccc2c3c(cccc13)C(=O)S2 | 69% (inactive)
65 | COc1ccc(S(=O)(=O)NCc2ccc(C(=O)N(C)Cc3ccco3)cc2)cc1 | 76.5% (inactive)
66 | COc1ccc(C(=O)Nc2ccc(F)cc2F)cc1 | 94.2% (inactive)
67 | Cc1cc(NC(=O)CSc2nnc(-c3ccc(Cl)s3)o2)no1 | 96.5% (inactive)
68 | Cc1cccc(C)c1OC(=O)CSc1nnc(-c2ccccc2)o1 | 98.4% (inactive)
69 | CCCCN1C(=O)/C(=C2/C=CC=CN2C)SC1=S | 90.2% (inactive)
70 | CCOC(=O)C1CCN(C(=O)COc2cc(C)c(Br)c(C)c2)CC1 | 35.3% (active)
71 | CCOc1ccccc1Oc1cn[nH]c1-c1ccc(OC)cc1O | 16.2% (active)
72 | CCOC(=O)c1c(NC(=O)CCl)sc(C(=O)N(CC)CC)c1C | 2.11% (active)
73 | Cc1ccnc(N2CCC(C(=O)NC3CCCCCC3)CC2)n1 | 77.9% (inactive)
74 | COc1cc(C(=O)OC(C)C(=O)NCC2CCCCC2)cc(NC(=O)c2ccco2)c1OC (centres undefined) | 13.1% (active)
75 | COc1ccc(Br)cc1/C=N/n1c(C)nnc1C | 28.1% (active)

Row | Compound | viability
76 | CCCn1c(C(Cc2ccccc2)NC(=O)COC)nc2ccccc21 (centres undefined) | 92.9% (inactive)
77 | Cc1ccc(S(=O)(=O)/N=C(\CN2CCOCC2)N2CCOCC2)cc1 | 96.2% (inactive)
78 | Cc1ccnc(-n2sc3ccccc3c2=O)n1 | 1.54% (active)
79 | COc1ccc(C(C#N)Nc2ccc(C)cc2)cc1 (centres undefined) | 89.5% (inactive)
80 | CCCOn1c(-n2nc(C)cc2C)nc2ccccc2c1=O | 93.8% (inactive)
81 | COC(=O)c1sc(=S)n(-c2ccc(Cl)cc2)c1C | 90% (inactive)
82 | O=C(CSc1nnc(-c2cccs2)n1-c1ccccc1)N1CCN(C(=O)c2ccco2)CC1 | 81.3% (inactive)
83 | CC(C)(C)n1nnnc1C(c1ccc(Cl)cc1)N1CCSCC1 (centres undefined) | 82.5% (inactive)
84 | O=C(Nc1nnc(SCc2ccccc2)s1)c1ccco1 | 96% (inactive)
85 | O=C(COc1cc(Cl)c(Cl)cc1Cl)NC(=O)NC1CCCC1 | 90.7% (inactive)
86 | COc1ccc(C(=O)Nc2nc(-c3ccc(S(=O)(=O)N4CCOCC4)cc3)cs2)cc1 | 58% (inactive)
87 | COc1cc2c(cc1OC)C(C(=O)NCc1ccco1)C1c3ccccc3CCN1C2=O (centres undefined) | 92.7% (inactive)
88 | CCN1CCc2c(C#N)c(NCc3ccccc3)nc(NCCO)c2C1 | 62.2% (inactive)
89 | CC1CCC(N2CC(=O)N(Cc3ccc4c(c3)OCO4)C(c3ccc(F)cc3)C2=O)CC1 (centres undefined) | 100% (inactive)
90 | Cc1cc(Br)ccc1NC(=O)C1CCCO1 (centres undefined) | 101% (inactive)
91 | CCOC(=O)N1CCC(N(CCOC)C(=O)Nc2ccc(C)c(C)c2)CC1 | 44.7% (inactive)
92 | O=c1oc2cc(O)ccc2cc1-c1ccc(F)cc1 | 88.7% (inactive)
93 | O=C(NCC1CCC(C(=O)O)CC1)OCc1ccccc1 (centres undefined) | 98.5% (inactive)
94 | O=C(CN1CCN(C(=O)c2ccco2)CC1)Nc1ccc(Cl)c(C(F)(F)F)c1 | 19.9% (active)
95 | CCCc1nc2ccccc2c(=O)n1NC(=O)c1c(O)c2ccccc2[nH]c1=O | 86.6% (inactive)
96 | CCCCNC(=O)C1CCCNC1=O (centres undefined) | 98.9% (inactive)
97 | O=C(CSc1nc2cc3c(cc2c(=O)n1CCC1=CCCCC1)OCO3)NCc1ccco1 | 36.1% (active)
98 | CCn1c(=O)c(=O)n(CC)c2cc(S(=O)(=O)N3CCc4ccccc43)ccc21 | 27.2% (active)
99 | O=C(NCC(=O)N(Cc1cccs1)C(C(=O)NC1CCCCC1)c1ccco1)c1cccs1 (centres undefined) | 82.2% (inactive)

Source: PubChem BioAssay AID598 (SRMLSC, 2007)
